AmpC inh detg: AmpC beta-lactamase inhibition with detergent present; P00811; AmpC hydrolysis of nitrocefin, absorbance 480 nm, 0.01% Triton; Potency, µM (series often up to 114 µM), for the others: top-dose activity change, negative = inhibition, usual class: inhibitors; 0.041% of 370,000 active; AID 485294;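 note: potency is the fitted concentration of half-maximal effect; 0% = no-compound wells and -100% = no-enzyme wells; nearly all actives have a fitted effect of over 25% in size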
Target sequence (P00811 whole entry, looked up): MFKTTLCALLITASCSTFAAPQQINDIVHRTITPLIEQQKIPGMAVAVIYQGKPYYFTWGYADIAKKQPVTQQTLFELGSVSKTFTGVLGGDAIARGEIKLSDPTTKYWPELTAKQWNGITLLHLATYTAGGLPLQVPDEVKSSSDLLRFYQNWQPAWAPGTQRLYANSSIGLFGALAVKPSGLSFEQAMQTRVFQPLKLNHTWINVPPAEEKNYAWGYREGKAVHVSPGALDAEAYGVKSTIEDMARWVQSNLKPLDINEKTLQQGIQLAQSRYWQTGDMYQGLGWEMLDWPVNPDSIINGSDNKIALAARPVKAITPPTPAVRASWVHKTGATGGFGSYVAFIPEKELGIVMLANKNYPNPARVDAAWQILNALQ
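AmpC (5.3 nM in the dispensed reagent) in 20 mM phosphate pH 7.0 with 0.01% (detergent screen) or 0.0001% Triton X-100 was preincubated with compounds for 15 min at room temperature. Nitrocefin was then added from an 800 uM solution, and hydrolysis was followed at 480 nm.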
SARS PLP yeast: blocks SARS-CoV papain-like protease in a yeast assay. Potency, µM (top dose mostly 32.9 µM), inactives show top-dose activity, positive = growth rescue, most hits filed as activators. 0.19% of 330,000 active. S. cerevisiae expressing SARS-CoV PLpro, growth rescue; calls by dose curve; note: potency is the fitted concentration of half-maximal effect; 0% is about no effect; nearly all actives have a fitted effect of over 55% in size
Shiga inhibitor: inhibitors of Shiga toxin in Vero cells; inhibition, % at 38.7 µM; 9.2% of 290,000 active; Vero cells, Shiga toxin protein synthesis inhibition reporter; in the data active = inhibition mostly above about 28%, no sharp cut-off; inactive = mostly below about 43%; note: 0% is about no effect
AMA1 RON2 block: disrupts binding of P. falciparum AMA1 to RON2 | AID 720542 | AlphaScreen AMA1-biotinylated RON2 peptide binding | Potency, µM (titrated, usually from 58.2 µM), for inactives: at the highest dose activity change, negative = inhibition, hits mostly inhibitors | 0.2% of 360,000 active;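 note: potency is the fitted concentration of half-maximal effect; 0% = vehicle wells and -100% = peptide control; nearly all actives have a fitted effect of over 45% in size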
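AMA1 (3D7) with his tag at 25 nM final met compounds first, then biotinylated RON2 peptide at 25 nM; detection used donor plus acceptor beads, 10 µg/mL apiece, read by AlphaScreen after 30 min at room temperature.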
CHX counter: counter-screen hit for Shiga toxin inhibitors, cycloheximide; cell reporter, cycloheximide protein synthesis inhibition counterscreen; max response, %; 12% of 300,000 active; AID 2314; in the data active = max response mostly above about 13%, no sharp cut-off; inactive = mostly below about 14%; note: read at 38.3 µM for the half of the compounds with a filed dose; 0% is about no effect
AmpC no deterg: blocks E. coli AmpC beta-lactamase in detergent-free assay; P00811; AID 485341; 0.52% of 330,000 active; Potency, µM (titrated, usually from 57.1 µM), inactives show at the top dose activity change, negative = inhibition, usual class: inhibitors; AmpC nitrocefin hydrolysis, absorbance 480 nm, 0.0001% Triton;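 note: potency is the fitted concentration of half-maximal effect; plate controls were no compound for no effect and no enzyme for full effect; nearly all actives have a fitted effect of over 20% in size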
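AmpC (5.3 nM in the dispensed reagent) in 20 mM phosphate pH 7.0 with 0.01% (detergent screen) or 0.0001% Triton X-100 was preincubated with compounds for 15 min at room temperature. Nitrocefin was then added from an 800 uM solution, and hydrolysis was followed at 480 nm.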
Starred values were filed as active, the others as inactive; ? = inconclusive; . = not tested or not shown; [ ] = another dose, or the depositor's remark. This is one part of a sample in which hits are shown more often than they occur. Unless noted, calls come from the whole dose curve; as a rule, active = well fitted curve in the direction sought with a large enough effect; inconclusive = small, poorly fitted or top-dose-only effect, or another doubt; inactive = no such curve, though single readings can be large; an effect the other way counts as inactive or inconclusive.

SMILES	AmpC inh detg	SARS PLP yeast	Shiga inhibitor	AMA1 RON2 block	CHX counter	AmpC no deterg
Cc1ccccc1-c1nnc(SCC(=O)NC2CCCCC2)o1	-1%	-3%	18	9%	-1	-12%
COc1ccc(-c2cnn3c(N)c(S(=O)(=O)c4ccccc4)cnc23)cc1	-15%	-3%	-3	24%	-2	-27%
COc1ccccc1NC(=O)CC(=O)c1ccccc1	-1%	-1%	55*	-2%	44	-30%
C[C@H](O)[C@@H]1C(=O)N2CCc3ccc(-c4ccccc4)cc3[C@@H]2C[C@@H]1N(C)C(=O)c1cccnc1	.	.	.	-8%	.	.
N#CCC(=O)N/N=C/c1cn(Cc2ccc(Cl)c(Cl)c2)c2ccccc12	3%	1%	-18	7%	1	-41%
CCS/C(N)=N/N=C/c1cc(C)ccc1O	2%	-3%	50	-6%	53*	-55%
N#C/C(=C/c1ccc(N2CCCCC2)o1)c1cccc(F)c1	?	-29%	65*	-5%	39*	-20%
O=C(Nc1nnc(CCc2ccccc2)s1)c1ccccc1F	-12%	0%	41	15%	26*	-15%
Nc1ccc(N=Nc2ccccc2)c2ccccc12	6%	-2%	22	-25%	22*	-28%
COc1ccccc1/C=N/NC(=O)c1ccc(N(C)S(=O)(=O)c2ccccc2)cc1	5%	0%	-9	25%	-9	-28%
Cc1nn(-c2ccccc2)c2[nH]c(=O)cc(C(F)F)c12	0%	-6%	.	-9%	.	-23%
Cc1ccnc(N(C(=O)Nc2ccccc2)C2=NCC(C)(C)S2)c1	-2%	0%	59*	77%	43*	1%
Cc1oc2cc(O)cc(O)c2c(=O)c1-c1ccc2c(c1)OCCCO2	-3%	-20%	116*	-1%	34*	-51%
Cc1cc(C)nc(SC/C=C/c2ccccc2)n1	-9%	-1%	.	5%	23*	8%
O=C(Nc1ccc([N+](=O)[O-])cc1)c1cccc([N+](=O)[O-])c1	.	.	.	-4%	.	.
CCCN1C(=O)c2cc(C(=O)Nc3ccc(OC)cc3OC)ccc2C1Nc1ccc(OC)cc1OC (stereo not given)	0%	-4%	-4	14µM*	6	156%
O=C1CN(c2nc(-c3cccnc3)nc3scc(-c4ccccc4)c23)CCN1	6%	0%	25	11%	19*	122%
Cc1ccc(C(NC(=O)NN2CCN(C)CC2)C(Cl)Cl)cc1F (stereo not given)	-4%	2%	79*	1%	32*	40%
COc1cc2cnc(-c3ccccc3)cc2cc1OC	.	-3%	.	0%	.	201%
Nc1cccc(-c2cn3cc(C(F)(F)F)cc(Cl)c3n2)c1	-9%	-1%	64*	1%	36*	-10%
O=C(C=Cc1cccc(Cl)c1)c1ccccc1	.	.	.	-3%	.	.
COc1ccc(/C=N/NC(=O)c2ccn[nH]2)cc1COc1ccc([N+](=O)[O-])c(C)c1	2%	-1%	55*	57%	35*	-29%
O=C(Nc1nc2ccccc2[nH]1)c1ccccc1[N+](=O)[O-]	-7%	0%	51*	74%	35*	-8%[11.4 µM]
COC(=O)CN1C(=O)C(O)(CC(=O)c2cccc(Br)c2)c2ccccc21 (stereo not given)	?	-1%	11	6%	-5	14%
O=C(CSc1cccc(C(F)(F)F)c1)N1CCN(S(=O)(=O)c2ccccc2)CC1	?	-7%	-23	-4%	-1	25%
SMILES	AmpC inh detg	SARS PLP yeast	Shiga inhibitor	AMA1 RON2 block	CHX counter	AmpC no deterg
O=C(CNS(=O)(=O)c1ccc(Br)cc1)OCc1cc(=O)n2cc(Br)ccc2n1	-12%	4%	-5	.	-3	-29%
Cc1cc(C)c(C)c(S(=O)(=O)N2CCC(C(=O)Nc3ccccc3N3CCOCC3)CC2)c1C	?	7%	32	22%	1	-23%
O=C(Nc1ncn[nH]1)c1cc(S(=O)(=O)Nc2ccc(Cl)cc2)ccc1Cl	0%	24%	13	32%[2.32 µM]	1	-19%
O=C(/C=C/Nc1ccccc1F)c1ccc(Br)cc1	?	13%	87*	-7%	61*	-32%
Cc1c(C(=O)NCCSCc2c(F)cccc2Cl)cnn1-c1ccc(Cl)cc1	7%	0%	-12	-8%	1	-30%
CS(=O)(=O)c1ccc2nc(NC(=O)C3CCCO3)sc2c1 (stereo not given)	0%	0%	32	?	1	-5%
Cc1ccc(S(=O)(=O)N(C)c2ccc(C(=O)Nc3ccc(C)cn3)cc2)cc1	-4%	-4%	.	-5%	.	-27%
COCCCN=C1NN=C(c2cc(C)n(Cc3ccccc3Cl)c2C)CS1	?	0%	45*	25%	22*	-19%[11.4 µM]
COc1ccc(NC(=O)c2sc3nc(N4CCOCC4)c4c(c3c2N)CCCC4)cc1	.	.	.	13%	.	.
O=S(=O)(Nc1ccncc1)c1ccc(Cl)c(Cl)c1	-11%	12%	.	-1%	18*	-1%
O=C1CC(c2ccccc2)n2nc(NC(=O)c3cccnc3)nc2N1 (stereo not given)	?	6%	10	.	-4	2%
Cc1sc(NC(=O)c2cccs2)nc1-c1ccccc1	2%	-19%	97	-11%	34*	-41%
Cc1nc2nc(-c3ccc(Cl)cc3)[nH]n2c(=O)c1C	2%	-13%	38*	.	5	-38%
COc1ccc(CNc2nccs2)cc1OC	-7%	3%	45	-1%	-2	-10%
O=C(CSc1nccc(=O)[nH]1)Nc1ccc2c(c1)OCCO2	?	1%	155*	-1%	42*	-16%
Cc1cc(-c2nnc(CCC(=O)N(CC3CCC3)CC3CCCO3)o2)no1 (stereo not given)	-2%	1%	78*	1%	44*	11%
Cc1ccc(SCCC(=O)NC(C)(C)C)cc1	-1%	-5%	73*	10%	44*	3%
Cc1ccc(C(=O)c2cc3ccccc3o2)cc1	-8%	-3%	93*	5%	55*	-24%
O=C(O)c1cccc2c1-c1ccccc1/C2=N\Nc1ccccc1	0%	-3%	116*	-10%	50*	-28%
CN(C(=O)Cn1cc(C#N)c2ccccc21)c1ccccc1	3%	0%	17	-1%	-2	2%
CC(C)CCNC(=O)C(=O)NC1CCCC1	?	-37%	37*	-10%	11*	-10%
CC(=C\C(=O)O)/C(=C/c1ccco1)C(=O)O	3%	0%	15	-9%	1	-4%

Source: PubChem (National Center for Advancing Translational Sciences (NCATS))
